Experiment [1] deals with Cellular tumor antigen p53 (Homo sapiens) (UniProt P04637). In words: Primary qHTS for small molecule compounds that upregulate eGFP-tagged delta133p53alpha (in N-terminal) cells. (AID 2060322). Further: nearly all actives have a fitted effect of over 75% in size. Further: potency means the concentration at half of the fitted maximal effect.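 On activation: cells pre-induced with doxycycline then dosed without doxycycline; series mostly up to about 56 µM; 0% = DMSO vehicle and 100% = reference activator.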 Particulars: NCI-H358 eGFP-delta133p53alpha fluorescence, 24 h; activation: active compounds read high. The essentials:
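NCI-H358 cells pre-induced 24 h with 10 ng/ml doxycycline for eGFP-delta133p53alpha, plated dox-free and exposed 24 h at 37C to titrated compounds. Fixed, Hoechst-stained; gated GFP peak intensity by laser scanning cytometry, normalized to DMSO (0%) and 57.5 uM 5-azacytidine (100%).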
(Quantitative high-throughput screening tests each substance at several concentrations.)

Experiment [2] concerns the target Aldehyde dehydrogenase, mitochondrial (Homo sapiens) (UniProt P05091). The experiment is described as follows: qHTS for Inhibitors of the Aldehyde Dehydrogenase Family (ALDH2) Primary screen (AID 2061308).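 Further: plate controls were vehicle for no effect and reference inhibitor for full effect; nearly all actives have a fitted effect of over 55% in size.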
Experiment [3] deals with Retinaldehyde dehydrogenase 3 (Homo sapiens) (UniProt P47895). In words: qHTS for Inhibitors of the Aldehyde Dehydrogenase Family (ALDH1A3) Validation screen (AID 2061312). Further: on the % scale 0 is the no-effect control and ±100 the full control effect; nearly all actives have a fitted effect of over 45% in size.
For experiment [4] the target is unchanged. The experiment is described as follows: qHTS for Inhibitors of the Aldehyde Dehydrogenase Family (ALDH1A3) Primary screen (AID 2061315).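 Further: plate controls were DMSO vehicle for no effect and reference inhibitor for full effect.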
Experiment [5] can be described thus: BET inhibitor-based combinations targeting novel dependencies in MECOM-rearranged (r) AML: SET-2 cell line (AID 2202231). Further: nearly all actives have a fitted effect of over 35% in size. Further: potency means the concentration at half of the fitted maximal effect.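 On viability: plate controls were DMSO treated cells for no effect and wells without cells for full effect.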 As to conditions: SET-2 AML cells viability, CellTiter-Glo luminescence, 48 h; viability: active compounds read low, concentration not given here. The essentials: (§1)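 Luminescent ATP readout (CellTiter-Glo) after 48 hr drug exposure gives viability. Curves span 11 concentrations and are normalized to DMSO and empty wells. Activity is reported as area under the curve and its Z-transform within each cell line.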
For orientation: In ATP-based viability assays light output follows the ATP content of the culture.

The nature of experiment [6]: BET inhibitor-based combinations targeting novel dependencies in MECOM-rearranged (r) AML: OCI-AML3 cell line (AID 2202232). Further: nearly all actives have a fitted effect of over 35% in size. Further: potency means the concentration at half of the fitted maximal effect. As to conditions: Potency: OCI-AML3 viability. The essentials:
as §1

The nature of experiment [7]: BET inhibitor-based combinations targeting novel dependencies in MECOM-rearranged (r) AML: MV-4-11 cell line (AID 2202233). Further: nearly all actives have a fitted effect of over 45% in size. Further: potency means the concentration at half of the fitted maximal effect. The essentials: (§2)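 Luminescent ATP readout (CellTiter-Glo, 15 min at room temperature) after 48 hr drug exposure gave viability. Dose-response curves, normalized to DMSO and empty-well controls, were summarized as area under the curve and its mean-centred Z-score.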

Experiment [8] can be described thus: BET inhibitor-based combinations targeting novel dependencies in MECOM-rearranged (r) AML: HNT-34 cell line (AID 2202234). Further: nearly all actives have a fitted effect of over 35% in size. Further: potency means the concentration at half of the fitted maximal effect. The gist of the method:
as §2

A short description of experiment [9]: BET inhibitor-based combinations targeting novel dependencies in MECOM-rearranged (r) AML: UCSD-AML1 cell line (AID 2202235). Further: nearly all actives have a fitted effect of over 40% in size. Further: potency means the concentration at half of the fitted maximal effect. The essentials: as §2
The nature of experiment [10]: BET inhibitor-based combinations targeting novel dependencies in MECOM-rearranged (r) AML: AML-191 cell line (AID 2202236; further: nearly all actives have a fitted effect of over 35% in size; further: potency means the concentration at half of the fitted maximal effect). The gist of the method: as §1
Experiment [11] in a line: BET inhibitor-based combinations targeting novel dependencies in MECOM-rearranged (r) AML: AML-194 cell line (AID 2202237; further: nearly all actives have a fitted effect of over 40% in size; further: potency means the concentration at half of the fitted maximal effect). The gist of the method: as §1

“And” between values parts separate entries of the source, which are not always exact repeats. Equal values may be shown once. Results filed as inconclusive are left out. The source made the active and inactive calls. The call rests on the fitted dose curve; in most records, active means well fitted curve in the direction sought with a large enough effect; inconclusive means small, poorly fitted or top-dose-only effect, or another doubt; inactive means no such curve, though single readings can be large; an effect the other way counts as inactive or inconclusive.

These results are taken from PubChem BioAssay (NCATS).

Chain of Cellular tumor antigen p53 (Homo sapiens) (P04637 whole entry, looked up): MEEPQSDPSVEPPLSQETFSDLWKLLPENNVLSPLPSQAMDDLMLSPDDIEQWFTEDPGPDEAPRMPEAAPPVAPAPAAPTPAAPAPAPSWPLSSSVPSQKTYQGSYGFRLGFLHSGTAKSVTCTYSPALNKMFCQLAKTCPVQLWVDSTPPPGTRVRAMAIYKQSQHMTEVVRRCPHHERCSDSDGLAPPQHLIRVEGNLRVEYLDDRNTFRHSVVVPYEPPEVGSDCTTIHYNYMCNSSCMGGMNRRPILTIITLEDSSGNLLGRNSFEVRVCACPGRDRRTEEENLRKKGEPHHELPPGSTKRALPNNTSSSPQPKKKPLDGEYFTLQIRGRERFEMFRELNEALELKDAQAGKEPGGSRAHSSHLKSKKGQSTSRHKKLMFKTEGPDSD

`COc1cccc(-n2nc(C(=O)O)cc2-c2ccc(C3CCCCC3)c(Cl)c2)c1`: in experiment [1], the activation was 1.43% (inactive). Moreover, the Potency result in experiment [2], in experiment [3] and in experiment [4] was “inactive” throughout.
As for `CN(C)c1ccnc2sc3c(=O)n(N4CCCCCC4)cnc3c12`, in experiment [1], the activation was -18.1% (inactive). The Potency entry in experiment [2], in experiment [3] and in experiment [4] was “inactive” each time.
With `CC(C)C(CO)Nc1nc(Nc2cc(N)cc(Cl)c2)c2ncn(C(C)C)c2n1` (configuration not stated), the Potency in experiment [1] was 30.1 µM (active). The Potency result in experiment [2], in experiment [3] and in [4] was “inactive” in each case.
`COc1c(F)cccc1C(=O)N1C[C@@H](C)CC[C@H]1CNc1ccc(Br)cn1`: the activation in [1] is -8.59% (inactive). The Potency result in experiment [2], in [3] and in [4] was “inactive” throughout.
As for `Cc1ccc(-c2c(-c3nn(C)c4ncnc(N5CCC(N6CCCCC6)C5)c34)cnn2C)cc1` (configuration not stated), in [1], the activation was 2.39% (inactive). Further, the Potency entry in experiment [2], in experiment [3] and in [4] was “inactive” throughout.
For the compound `c1ccc(CN(CC2=NCCN2)c2ccccc2)cc1`, in experiment [1], the activation is 0.837% (inactive) and -3.82% (inactive). Also, the Potency entry in experiment [2], in experiment [3] and in experiment [4] was “inactive” each time.
Regarding `COc1ccc(NC(=O)c2ccc(-c3ccc(-c4nnc(C)o4)cc3C)cc2)cc1N1CCN(C)CC1`, in experiment [1], the activation is -6.21% (inactive). For the same compound, the Potency entry in [2], in experiment [3] and in [4] was “inactive” each time.
For the compound `Cc1ccnn1-c1ccc(C(=O)N2CCN(S(=O)(=O)c3ccc(Cl)c(C(F)(F)F)c3)CC2)cc1`, the activation in experiment [1] is -9.07% (inactive). The Potency entry in [2], in experiment [3] and in experiment [4] was “inactive” in each case.
Consider `CC(C)C[C@H](NC(=O)[C@H](Cc1ccccc1)NC(=O)c1cnccn1)B(O)O`, for which the Potency was 968 nM (active) and 379 nM (active) in experiment [1]; 0.0166 µM (active) in [5]; 0.0105 µM (active) in experiment [6]; 0.0132 µM (active) in experiment [7]; 0.0148 µM (active) in experiment [8]; 0.0186 µM (active) in [9]. Moreover, the Potency was 0.0186 µM (active) in experiment [10] and 0.0209 µM (active) in experiment [11]. The Potency result in experiment [2], in experiment [3] and in [4] was “inactive” in each case.
Consider `CN(C)C1CCN(C(=O)c2ccc(NC(=O)Nc3nc(N4CCOCC4)nc(N4CCOCC4)n3)cc2)CC1`, for which the activation in [1] is -12.1% (inactive). Besides, the Potency entry in experiment [2], in experiment [3] and in experiment [4] was “inactive” in each case. Besides, the Potency in experiment [5] was 5.25 µM (active); in experiment [6], 0.132 µM (active); in [7] it was 0.105 µM (active); in experiment [8] it was 0.105 µM (active); in experiment [9], 0.296 µM (active); in [11], 0.59 µM (active).
The viability is a read-out of living cells in per cent, often relative to untreated cells. For `COc1ccc2nc3n[nH]c(C)c3c(NCCOCCO)c2c1`, the activation in [1] is 6.21% (inactive). In addition, the Potency result in experiment [2], in [3], in experiment [4], in experiment [6], in experiment [7] and in experiment [8] was “inactive” in each case. Besides, the Potency result in [9], in [10] and in experiment [11] was “inactive” throughout. In addition, in experiment [5], the viability was 97% (inactive).
Take `NC(=O)Nc1cc(-c2cccc(F)c2)sc1C(=O)N[C@H]1CCCNC1`: the Potency is 8.49 µM (active) in experiment [1]; 0.934 µM (active) in experiment [5]; 0.468 µM (active) in experiment [6]; 0.0021 µM (active) in experiment [7]; 0.468 µM (active) in [8]; 0.296 µM (active) in experiment [9]. In addition, the Potency in [10] was 0.332 µM (active); in experiment [11], 0.372 µM (active). Moreover, the Potency result in [2], in experiment [3] and in [4] was “inactive” in each case.
On to `CN1CCN(Cc2ccc(NC(=O)Nc3ccc(Oc4cc(NC(=O)C5CC5)ncn4)cc3)cc2C(F)(F)F)CC1`, for which the Potency in [1] is 0.968 µM (active); in experiment [5], 0.742 µM (active); in experiment [6], 0.372 µM (active); in experiment [7], 0.0037 µM (active); in experiment [8], 0.0468 µM (active); in experiment [9] it was 0.372 µM (active). Further, the Potency in experiment [10] is 0.59 µM (active); in [11], 0.833 µM (active). The Potency result in experiment [2], in experiment [3] and in experiment [4] was “inactive” each time.
Turning to `NCC1CCN(c2nccc(-c3ccc4ccccc4c3)n2)CC1`, the Potency in experiment [1] is 23.9 µM (active); in experiment [5] it was 16.6 µM (active); in experiment [6], 4.68 µM (active); in experiment [7], 4.17 µM (active); in experiment [8] it was 8.33 µM (active); in [9], 2.95 µM (active). Moreover, the figures for the Potency in experiment [10] and in [11] were 2.63 µM (active) and 2.95 µM (active), respectively. The Potency entry in experiment [2], in experiment [3] and in [4] was “inactive” each time.
As to `O=C(O)CCn1c2c(c3ccccc31)C[C@H](NS(=O)(=O)c1ccc(F)cc1)CC2`, in experiment [1], the activation was 0.565% (inactive) and -1.83% (inactive) and 6.68% (inactive). The Potency entry in experiment [2], in [3], in experiment [4], in experiment [6], in experiment [7] and in experiment [8] was “inactive” in each case. The Potency result in [9] and in [10] was “inactive” in each case. Further, in [5], the viability was 105% (inactive).
`CC1COC2(CCN(c3nc(=O)c4cc(C(F)(F)F)cc([N+](=O)[O-])c4s3)CC2)O1` (configuration not stated): the activation in experiment [1] is -5.81% (inactive) and -10.5% (inactive). Also, the Potency result in experiment [2], in [3], in [4], in experiment [6], in experiment [7] and in experiment [8] was “inactive” throughout. Moreover, the Potency entry in [10] and in experiment [11] was “inactive” in each case. Also, in experiment [5], the viability was 104% (inactive).
For the compound `CCN(CC)CCNC(=O)c1ccc2nc(-c3ccccc3)c(-c3ccc(CN4CCC(n5c(=O)[nH]c6ccccc65)CC4)cc3)nc2c1`, the Potency was 4.32 µM (active) and 8.49 µM (active) in experiment [1]; 8.33 µM (active) in experiment [5]; 8.33 µM (active) in experiment [6]; 6.61 µM (active) in experiment [7]; 8.33 µM (active) in experiment [8]; 9.34 µM (active) in experiment [10]. In addition, the Potency in [11] was 7.42 µM (active). Besides, the Potency entry in [2], in experiment [3] and in experiment [4] was “inactive” throughout.
